Measured values as given in PubChem BioAssay (NCI).
Compounds without any hit were thinned out: in the full panel of roughly 83,000, 20% have a hit.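 Method: cells in 96-well plates; compound added at one concentration; 48 h incubation; percent growth measured; values under 10 scored active.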 Active and inactive are the calls of the source.

Columns and labels:
Test in all cases: NCI-60 one-dose screen, 48 h (100 = growth as untreated, 0 = no growth, -100 = all killed)
Conditions in all cases: 10 µM unless noted
NCI-H23 lung = test system: NCI-H23 lung
NCI-H226 lung = test system: NCI-H226 lung
NCI-H322M lung = test system: NCI-H322M lung
HOP-62 NSCLC = test system: HOP-62 NSCLC
NCI-H460 lung = test system: NCI-H460 lung
A549/ATCC NSCLC = test system: A549/ATCC NSCLC
786-0 renal = test system: 786-0 renal
COLO 205 colon = test system: COLO 205 colon

Measured: growth

N#Cc1ccc(OCc2nc(N)nc(N)c2-c2ccc(Cl)c(Cl)c2)cc1
active: HOP-62 NSCLC 9.96% | A549/ATCC NSCLC 7.74%
inactive: NCI-H23 lung 36.3% | NCI-H226 lung 45.8% | NCI-H322M lung 40.6% | NCI-H460 lung 14.1% | 786-0 renal 25.8% | COLO 205 colon 45.5%

CCCCCCCCCCCCCCCCCCOP(=O)(O)O
inactive: NCI-H23 lung 106% | NCI-H226 lung 98.8% | NCI-H322M lung 103% | HOP-62 NSCLC 100% | NCI-H460 lung 101% | A549/ATCC NSCLC 105% | 786-0 renal 116% | COLO 205 colon 111%

CCCCCCCCCCC1OC(C)CC(C)O1 (configuration not stated)
inactive: NCI-H23 lung 100% | NCI-H226 lung 102% | NCI-H322M lung 102% | HOP-62 NSCLC 99.8% | NCI-H460 lung 106% | A549/ATCC NSCLC 98.7% | 786-0 renal 93.4% | COLO 205 colon 105%

CC(C)(CNC1CCCCC1)OC(=O)c1ccccc1
inactive: NCI-H23 lung 107% | NCI-H226 lung 97.8% | NCI-H322M lung 103% | HOP-62 NSCLC 102% | NCI-H460 lung 106% | A549/ATCC NSCLC 108% | 786-0 renal 100% | COLO 205 colon 104%

O=c1[nH]c2cc(O)ccc2n2cc3c(F)cccc3c12
active: NCI-H460 lung 2.7%
inactive: NCI-H23 lung 39.6% | NCI-H226 lung 60.8% | NCI-H322M lung 29.4% | HOP-62 NSCLC 21.1% | A549/ATCC NSCLC 22% | 786-0 renal 28.7% | COLO 205 colon 66.2%

CC(=O)Nc1ccc(S(=O)(=O)Cl)cc1
inactive: NCI-H23 lung 112% | NCI-H226 lung 95.5% | NCI-H322M lung 111% | HOP-62 NSCLC 102% | NCI-H460 lung 102% | A549/ATCC NSCLC 104% | 786-0 renal 104% | COLO 205 colon 108%

O=C1C(Br)=CC2C1C1C3CCC3C2(Br)C12OCCO2 (configuration not stated)
inactive: NCI-H23 lung 65.8% | NCI-H226 lung 59.6% | NCI-H322M lung 54.5% | HOP-62 NSCLC 47.2% | NCI-H460 lung 22.6% | A549/ATCC NSCLC 33.2% | 786-0 renal 42.8% | COLO 205 colon 38.9%

CN1NC(c2ccccc2)NN(C)C1=O
inactive: NCI-H23 lung 107% | NCI-H226 lung 102% | NCI-H322M lung 89.8% | HOP-62 NSCLC 93.6% | NCI-H460 lung 109% | A549/ATCC NSCLC 101% | 786-0 renal 102% | COLO 205 colon 105%

COC(=O)c1cc(Nc2ccc(O)c3c2C(=O)c2c([N+](=O)[O-])ccc(O)c2C3=O)cc(C(=O)OC)c1
inactive: NCI-H226 lung 82.5% | HOP-62 NSCLC 72.8% | NCI-H460 lung 55.7% | 786-0 renal 88.7% | COLO 205 colon 12%
active: NCI-H23 lung -20.3% | NCI-H322M lung -2.32% | A549/ATCC NSCLC -50.2%

COc1ccc(/C=N/c2cc(C(C)(C)C)nn2-c2ccccc2)cc1
inactive: NCI-H23 lung 106% | NCI-H226 lung 89% | NCI-H322M lung 110% | HOP-62 NSCLC 111% | NCI-H460 lung 97.1% | A549/ATCC NSCLC 101% | 786-0 renal 93.7% | COLO 205 colon 105%

Nc1nc(-c2cccc(Br)c2)cc(-c2cc3ccccc3oc2=O)n1
inactive: NCI-H23 lung 96.1% | NCI-H226 lung 91.5% | NCI-H322M lung 115% | HOP-62 NSCLC 90.9% | NCI-H460 lung 103% | A549/ATCC NSCLC 97.2% | 786-0 renal 105% | COLO 205 colon 113%

CCCC[N+](C)(N)CCCC
inactive: NCI-H23 lung 112% | NCI-H226 lung 105% | NCI-H322M lung 103% | HOP-62 NSCLC 97.6% | NCI-H460 lung 102% | A549/ATCC NSCLC 103% | 786-0 renal 97.1% | COLO 205 colon 122%

CC(=O)CC(=O)OC/C=C(/C)CCC=C(C)C
inactive: NCI-H23 lung 103% | NCI-H226 lung 101% | NCI-H322M lung 118% | HOP-62 NSCLC 107% | NCI-H460 lung 109% | A549/ATCC NSCLC 105% | 786-0 renal 104% | COLO 205 colon 109%

O=C(/C=C/c1ccc(Cl)cc1)c1ccc(Cl)cc1
inactive: NCI-H23 lung 94.8% | NCI-H226 lung 100% | NCI-H322M lung 91.3% | HOP-62 NSCLC 102% | NCI-H460 lung 104% | A549/ATCC NSCLC 95.5% | 786-0 renal 83.4% | COLO 205 colon 113%

CCCCCCCCCC[N+](C)(C)N
inactive: NCI-H23 lung 104% | NCI-H226 lung 92.3% | NCI-H322M lung 97.7% | HOP-62 NSCLC 95.8% | NCI-H460 lung 111% | A549/ATCC NSCLC 97.6% | 786-0 renal 81.9% | COLO 205 colon 100%

COC(=O)c1c[n+]([O-])ccc1OC
inactive: NCI-H23 lung 106% | NCI-H226 lung 107% | NCI-H322M lung 97.1% | HOP-62 NSCLC 97.1% | NCI-H460 lung 107% | A549/ATCC NSCLC 105% | 786-0 renal 100% | COLO 205 colon 109%

O=C(Nc1ccc(-n2cc(-c3ccncc3)c(-c3ccc(Cl)c(O)c3)n2)cc1)c1ccc(Cl)c(C(F)(F)F)c1
inactive: NCI-H226 lung 89% | NCI-H322M lung 37.2%
active: NCI-H23 lung -54.4% | HOP-62 NSCLC -66.1% | NCI-H460 lung -74.4% | A549/ATCC NSCLC -30.3% | 786-0 renal -94.1% | COLO 205 colon -1.56%

O=c1c2c(c3ccccc3n1-c1ccccc1)NC(=S)NC2c1ccccc1 (configuration not stated)
inactive: NCI-H23 lung 98.5% | NCI-H226 lung 92.1% | NCI-H322M lung 130% | HOP-62 NSCLC 90.5% | NCI-H460 lung 104% | A549/ATCC NSCLC 103% | 786-0 renal 97.3% | COLO 205 colon 113%

O=C(Nc1ccc(-n2cc(-c3ccncc3)c(-c3ccc(Cl)c(O)c3)n2)cc1)Nc1cc(C(F)(F)F)cc(C(F)(F)F)c1
active: NCI-H460 lung 5.79% | 786-0 renal -60.1% | COLO 205 colon -55.2%
inactive: NCI-H23 lung 15.4% | NCI-H226 lung 42% | NCI-H322M lung 41.9% | HOP-62 NSCLC 14% | A549/ATCC NSCLC 17.6%

CC(Br)c1nc2ccccc2cc1C(N)=O (configuration not stated)
inactive: NCI-H23 lung 107% | NCI-H226 lung 106% | NCI-H322M lung 99.9% | HOP-62 NSCLC 101% | NCI-H460 lung 102% | A549/ATCC NSCLC 97% | 786-0 renal 103% | COLO 205 colon 110%

COc1cc([C@@H]2c3cc4c(cc3[C@H](O)[C@H]3COC[C@@H]23)OCO4)cc(OC)c1OC
inactive: NCI-H23 lung 91.8% | NCI-H226 lung 88.8% | NCI-H322M lung 104% | HOP-62 NSCLC 65.4% | NCI-H460 lung 94.4% | A549/ATCC NSCLC 98.8% | 786-0 renal 78.5% | COLO 205 colon 96.7%

CC#Cc1nc(Nc2cc(C)[nH]n2)c2ccccc2n1
active: NCI-H23 lung 2.12% [100 µM] | NCI-H226 lung -27.7% [100 µM] | NCI-H322M lung 9.12% [100 µM] | HOP-62 NSCLC -23.1% [100 µM] | NCI-H460 lung 3.75% [100 µM] | A549/ATCC NSCLC 1.41% [100 µM] | 786-0 renal 7.19% [100 µM] | COLO 205 colon -100% [100 µM]

CCCCCCCCCCC(C[N+](C)(C)C/C=C/c1ccccc1)C(O)c1ccccc1 (configuration not stated)
inactive: NCI-H226 lung 29% | NCI-H322M lung 46.7% | A549/ATCC NSCLC 54.5%
active: NCI-H23 lung 7.14% | HOP-62 NSCLC -30.3% | NCI-H460 lung 5.75% | 786-0 renal -5.14% | COLO 205 colon -89.2%

CCCCCCCCCCCCCCCCNC(=S)N/N=C/c1ccc(O)cc1O
inactive: NCI-H23 lung 77.1% | NCI-H226 lung 76% | NCI-H322M lung 95.2% | HOP-62 NSCLC 83.1% | NCI-H460 lung 37.1% | A549/ATCC NSCLC 55.1% | 786-0 renal 73.3% | COLO 205 colon 98%

CC(=O)c1ccc2c(c1)c1ccccc1n2C
inactive: NCI-H23 lung 94.1% | NCI-H226 lung 84.2% | NCI-H322M lung 86.2% | HOP-62 NSCLC 83.2% | NCI-H460 lung 98.5% | A549/ATCC NSCLC 96.9% | 786-0 renal 96.6% | COLO 205 colon 99.8%

S=C(N/N=C/c1cc(Cl)cc(Cl)c1)NC12CC3CC(CC(C3)C1)C2
inactive: NCI-H23 lung 97.8% | NCI-H226 lung 79.6% | NCI-H322M lung 62.2% | HOP-62 NSCLC 78.2% | NCI-H460 lung 34.4% | A549/ATCC NSCLC 45% | 786-0 renal 71% | COLO 205 colon 68.8%

CCCCCCC(=O)C(C)C
inactive: NCI-H23 lung 107% | NCI-H226 lung 92.3% | NCI-H322M lung 96.5% | HOP-62 NSCLC 93.8% | NCI-H460 lung 113% | A549/ATCC NSCLC 97.5% | 786-0 renal 94.5% | COLO 205 colon 112%

CC(CCN1CCN(CCC(C)CC(C)(C)C)C1CC(C)CC(C)(C)C)CC(C)(C)C (configuration not stated)
inactive: NCI-H23 lung 100% | NCI-H226 lung 98.7% | NCI-H322M lung 99.8% | HOP-62 NSCLC 93.5% | NCI-H460 lung 101% | A549/ATCC NSCLC 96.2% | 786-0 renal 97.9% | COLO 205 colon 86.2%

CN(CCC#N)c1ccc(/C=C(\C#N)c2cccc(C(F)(F)F)c2)cc1
inactive: NCI-H23 lung 66.2% | NCI-H226 lung 65.7% | NCI-H322M lung 86.5% | HOP-62 NSCLC 81.7% | NCI-H460 lung 74% | A549/ATCC NSCLC 36.3% | 786-0 renal 74.9% | COLO 205 colon 49.5%
